Results from PubChem BioAssay (NCATS).
Inconclusive results are not listed. Where a call stands in place of a potency, no number is given. Calls of active or inactive are those of the source. Calls follow the shape of the dose curve; as a rule, active = well fitted curve in the direction sought with a large enough effect; inconclusive = small, poorly fitted or top-dose-only effect, or another doubt; inactive = no such curve, though single readings can be large; an effect the other way counts as inactive or inconclusive.

test system: Nanoluciferase (engineered Oplophorus gracilirostris luciferase); experiment: Primary Nanoluciferase (NLuc) qHTS assay for identification of artifact compounds. (AID 1845222); conditions: NLuc-conditioned medium, Nano-Glo luminescence, 5 min; series mostly up to 54.1 µM;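 also: NLuc secreted into diluted conditioned medium of S16 cells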
Method in brief: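 NLuc from S16 cell medium (1:55) plus test compounds, 15 min, room temperature. Luminescence after Nano-Glo (1:100) addition, 5 min.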

| Structure (SMILES) | Potency | activity, negative = inhibition |
| --- | --- | --- |
| C=C[C@H]1CN2CC[C@H]1C[C@@H]2C(O)c1ccnc2ccc(OC)cc12 (stereo not given in full) | inactive | – |
| Cc1cc(C)c2c(N)c(C(=O)NCc3ccc(Cl)cc3)sc2n1 | inactive | – |
| OC1CCC(Nc2ncc3nc(Nc4c(F)cc(F)cc4F)n([C@H]4CCOC4)c3n2)CC1 (stereo not given in full) | inactive | – |
| COc1ccc2c(OC)c3ccoc3nc2c1OC | inactive | – |
| CC(C)CN(C[C@@H](O)[C@H](Cc1ccccc1)NC(=O)O[C@@H]1CO[C@H]2OCC[C@H]21)S(=O)(=O)c1ccc(N)cc1 | inactive | – |
| O=[N+]([O-])c1cn2c(n1)OCC(OCc1ccc(OC(F)(F)F)cc1)C2 (stereo not given) | inactive | – |
| O=C(O)c1cn(C2CC2)c2cc(N3C[C@@H]4C[C@H]3CN4)c(F)cc2c1=O | inactive | – |
| COc1cc2oc(-c3ccc(O)cc3O)cc2c(OC)c1CC=C(C)C | inactive | – |
| Cc1c(C(=O)Nc2ccc(N3CC(C)OC(C)C3)nc2)cccc1-c1ccc(OC(F)(F)F)cc1 (stereo not given) | inactive | – |
| C=C1C(=O)O[C@@H]2C/C(C)=C\C(=O)/C=C(\C)[C@@H](OC(=O)/C(C)=C\C)[C@H](O)[C@@H]12 | inactive | – |
| CC(=O)O[C@H]1C(=O)[C@@]2(C)[C@H]([C@H](OC(=O)c3ccccc3)[C@]3(O)C[C@H](OC(=O)[C@H](O)[C@@H](NC(=O)c4ccccc4)c4ccccc4)C(C)=C1C3(C)C)[C@]1(OC(C)=O)CO[C@@H]1C[C@@H]2O | – | 4.66% [at 11.6 µM] (inactive) |
| COc1ccc(CC2NCCc3c2[nH]c2ccc(C)cc32)cc1OC (stereo not given) | inactive | – |
| Cc1ccc(F)cc1C(=O)Nc1ccc(C(=O)N2Cc3cccn3Cc3ccccc32)c(Cl)c1 | inactive | – |
| OCC1OC(Oc2cc(O)cc(/C=C/c3ccc(O)cc3)c2)C(O)C(O)C1O (stereo not given) | inactive | – |
| CCC(C)/C=C(C)/C=C/c1cc2c(cn1)C(=O)C(C)(OC(C)=O)C(O)=C2Cl (stereo not given) | inactive | – |
| Cc1cn(C2C=CC(CO)O2)c(=O)[nH]c1=O (stereo not given) | inactive | – |
| COc1ccc(C2COc3cc(O)ccc3C2)c(O)c1 (stereo not given) | inactive | – |
| C[C@@H]1C(=O)O[C@H]2[C@@H](O)C34[C@H]5C[C@@H](C(C)(C)C)C36[C@@H](OC(=O)[C@@H]6O)O[C@@]4(C(=O)O5)[C@@]12O (stereo not given in full) | inactive | – |
| O=C(Nc1ccc(Cl)cc1F)c1ccccc1O | inactive | – |
| CCOC(=O)Nc1cc(-c2ccc(C)c(NS(C)(=O)=O)c2)nn2c(C)nnc12 | inactive | – |
| Cn1nnc(-c2ccc(-c3ccc(N4C[C@H](COP(=O)(O)O)OC4=O)cc3F)cn2)n1 | inactive | – |

test system: not listed separately; experiment: Primary redox qHTS assay for identification of artifact compounds. (AID 1845223); conditions: Amplex Red/HRP redox cycling with DTT, fluorescence; series mostly up to 53.8 µM
Method in brief: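 Amplex Red (25 uM) and HRP (250 mU/mL) in HBSS, with compounds for 15 min, then 250 uM DTT for 30 min, room temperature, dark. Fluorescence 525/598 nm read; normalized to DMSO and 10 uM DA3003; Hill fit.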

| Structure (SMILES) | Potency | redox activity (% of DA3003) |
| --- | --- | --- |
| CC(c1ncncc1F)C(O)(Cn1cncn1)c1ccc(F)cc1F (stereo not given) | inactive | – |
| CNC(C)C(=O)NC(C(=O)N1CCCC1c1nc(C(=O)c2ccc(F)cc2)cs1)C1CCCCC1 (stereo not given) | inactive | – |
| C/C=C1\[C@H](O[C@@H]2O[C@H](CO)[C@@H](O)[C@H](O)[C@H]2O)OC=C(C(=O)OC)[C@H]1CC(=O)OC[C@H]1O[C@@H](OCCc2ccc(O)cc2)[C@H](O)[C@@H](O)[C@@H]1O | inactive | – |
| OC/C=C/c1ccc(O[C@@H]2O[C@H](CO)[C@@H](O)[C@H](O)[C@H]2O)cc1 | inactive | – |
| Cn1nc(C(C)(C)C)cc1C(=O)NC(Cc1cccc(Cl)c1)C(=O)NCC#N (stereo not given) | inactive | – |
| CS(=O)(=O)NCC1CCC(Nc2nc3c(s2)CCSc2ccccc2-3)CC1 (stereo not given) | inactive | – |
| COC(=O)C1=CO[C@@H](O[C@@H]2O[C@H](CO)[C@@H](O)[C@H](O)[C@H]2O)[C@@H]2C(COC(C)=O)=C[C@H](O)[C@H]12 | inactive | – |
| C=CC(C)(O)CC/C=C(\C)C(=O)OC1C(O)C(CO)OC(OC(=O)C23CCC(C)(C)CC2C2=CCC4C5(C)CCC(OC6OC(COC7OCC(OC(C)=O)C(O)C7OC7OC(COC(C)=O)C(O)C(O)C7O)C(O)C(O)C6O)C(C)(C)C5CCC4(C)C2(C)C(O)C3O)C1OC1OCC(OC2OCC(O)C(OC3OCC(O)C(O)C3O)C2O)C(O)C1O (stereo not given) | – | -2.76% [at 6.41 µM] (inactive) |
| NC(=O)C(CCC(F)(F)F)N(Cc1ccc(-c2ncon2)cc1F)S(=O)(=O)c1ccc(Cl)cc1 (stereo not given) | inactive | – |
| COc1cc2c3c(cc4ccccc4c3c1O)NC2=O | inactive | – |
| CC[C@H]1OC(=O)[C@](C)(F)C(=O)[C@H](C)[C@@H](O[C@@H]2O[C@H](C)C[C@H](N(C)C)[C@H]2O)[C@](C)(OC)C[C@@H](C)C(=O)[C@@H](C)[C@H]2N(CCCCn3cc(-c4cccc(N)c4)nn3)C(=O)O[C@]12C | inactive | – |
| COC(=O)CC1CC(c2ccc(O)cc2)=NO1 (stereo not given) | inactive | – |
| CC1(c2nc3c(C(N)=O)cccc3[nH]2)CCCN1 (stereo not given) | inactive | – |
| COC(=O)N[C@H](C(=O)N1[C@@H]2CC[C@@H](C2)[C@H]1c1nc2ccc(-c3ccc4c(c3)C(F)(F)c3cc(-c5cnc([C@@H]6CCC7(CC7)N6C(=O)[C@@H](NC(=O)OC)C(C)C)[nH]5)ccc3-4)cc2[nH]1)C(C)C | inactive | – |
| C=C[C@H]1CN2CC[C@H]1C[C@@H]2C(O)c1ccnc2ccc(OC)cc12 (stereo not given in full) | inactive | – |
| Cc1cc(C)c2c(N)c(C(=O)NCc3ccc(Cl)cc3)sc2n1 | inactive | – |
| OC1CCC(Nc2ncc3nc(Nc4c(F)cc(F)cc4F)n([C@H]4CCOC4)c3n2)CC1 (stereo not given in full) | inactive | – |

| Structure (SMILES) | Potency | redox activity (% of DA3003) |
| --- | --- | --- |
| COc1ccc2c(OC)c3ccoc3nc2c1OC | inactive | – |
| CC(C)CN(C[C@@H](O)[C@H](Cc1ccccc1)NC(=O)O[C@@H]1CO[C@H]2OCC[C@H]21)S(=O)(=O)c1ccc(N)cc1 | inactive | – |
| O=[N+]([O-])c1cn2c(n1)OCC(OCc1ccc(OC(F)(F)F)cc1)C2 (stereo not given) | inactive | – |
| O=C(O)c1cn(C2CC2)c2cc(N3C[C@@H]4C[C@H]3CN4)c(F)cc2c1=O | inactive | – |
| COc1cc2oc(-c3ccc(O)cc3O)cc2c(OC)c1CC=C(C)C | inactive | – |
| Cc1c(C(=O)Nc2ccc(N3CC(C)OC(C)C3)nc2)cccc1-c1ccc(OC(F)(F)F)cc1 (stereo not given) | inactive | – |
| C=C1C(=O)O[C@@H]2C/C(C)=C\C(=O)/C=C(\C)[C@@H](OC(=O)/C(C)=C\C)[C@H](O)[C@@H]12 | inactive | – |
| CC(=O)O[C@H]1C(=O)[C@@]2(C)[C@H]([C@H](OC(=O)c3ccccc3)[C@]3(O)C[C@H](OC(=O)[C@H](O)[C@@H](NC(=O)c4ccccc4)c4ccccc4)C(C)=C1C3(C)C)[C@]1(OC(C)=O)CO[C@@H]1C[C@@H]2O | – | 1.32% [at 11.5 µM] (inactive) |
| COc1ccc(CC2NCCc3c2[nH]c2ccc(C)cc32)cc1OC (stereo not given) | inactive | – |
| Cc1ccc(F)cc1C(=O)Nc1ccc(C(=O)N2Cc3cccn3Cc3ccccc32)c(Cl)c1 | inactive | – |
| OCC1OC(Oc2cc(O)cc(/C=C/c3ccc(O)cc3)c2)C(O)C(O)C1O (stereo not given) | inactive | – |
| Cc1cn(C2C=CC(CO)O2)c(=O)[nH]c1=O (stereo not given) | inactive | – |
| COc1ccc(C2COc3cc(O)ccc3C2)c(O)c1 (stereo not given) | inactive | – |
| C[C@@H]1C(=O)O[C@H]2[C@@H](O)C34[C@H]5C[C@@H](C(C)(C)C)C36[C@@H](OC(=O)[C@@H]6O)O[C@@]4(C(=O)O5)[C@@]12O (stereo not given in full) | inactive | – |
| O=C(Nc1ccc(Cl)cc1F)c1ccccc1O | inactive | – |
| CCOC(=O)Nc1cc(-c2ccc(C)c(NS(C)(=O)=O)c2)nn2c(C)nnc12 | inactive | – |
| Cn1nnc(-c2ccc(-c3ccc(N4C[C@H](COP(=O)(O)O)OC4=O)cc3F)cn2)n1 | inactive | – |
